# Where a name gives a salt, the structure may show the parent alone.
# Test system: Vero E6 infected with SARS-CoV-2
# Test: inhibition of SARS-CoV-2 cytopathic effect; higher = more antiviral protection, active = above 15
# Details: 10000 nM; 48 h
row,Compound,inhibition of SARS-CoV-2 cytopathic effect
1,CCOC(=O)Nc1ccc2c(c1)N(C(=O)CCN(CC)CC)c1ccccc1S2 [ethacizin],2.9% (inactive)
2,OCc1cncc(F)c1 [5-fluoro-3-pyridyl-methanol],-2.94% (inactive)
3,Cc1ncc(CO)c(CO)c1O [pyridoxine],-14.1% (inactive)
4,Oc1ccc(CC2NCCc3cc(O)c(O)cc32)cc1 (stereo not given) [higenamine],-2.56% (inactive)
5,Cc1c(C)c(NCC(=O)N(C)C2CCN(Cc3ccc(C(N)=O)cc3)CC2)c(C)c(C)c1N,2.16% (inactive)
6,COc1cccc(Nc2c(C(N)=O)cnc3c(C)cc(S(=O)(=O)c4cccc(C(=O)N(C)C)c4)cc23)c1,0.48% (inactive)
7,CCNC(C)CN1CCc2c(c(=O)oc3ccccc23)C1 (stereo not given),-2.07% (inactive)
8,Cc1c(C)c2c(c(C)c1O)CCC(C)(C(=O)O)O2 (stereo not given) [trolox],2.14% (inactive)
9,COc1cccc2c1c(O)c(C(=O)N(C)c1ccc(C(F)(F)F)cc1)c(=O)n2C [tasquinimod],1.05% (inactive)
10,CC[N+](CC)(CC)CCOc1cccc(OCC[N+](CC)(CC)CC)c1OCC[N+](CC)(CC)CC [gallamine-triethiodide],-1.08% (inactive)
11,C#Cc1cccc(Nc2ncnc3cc4c(cc23)OCCOCCOCCO4)c1 [icotinib],-5.92% (inactive)
12,C[C@]12CC[C@@H](O)C[C@H]1CC[C@@H]1[C@@H]2CC[C@]2(C)C(=O)CC[C@@H]12 [3-alpha-hydroxy-5-beta-androstan-17-one],2.64% (inactive)
13,C[C@]12CC[C@@H]3c4ccc(O)cc4CC[C@H]3[C@@H]1CCC2=O [estrone],2.53% (inactive)
14,COC[C@@H](NC(C)=O)C(=O)NCc1ccccc1 [Lacosamide],-12.7% (inactive)
15,COC(=O)C[C@](O)(CCCC(C)(C)O)C(=O)O[C@@H]1C(OC)=C[C@]23CCCN2CCc2cc4c(cc2[C@H]13)OCO4 [homoharringtonine],-23.7% (inactive)
16,O=C1OC2(c3ccccc31)c1cc(I)c(O)c(I)c1Oc1c2cc(I)c(O)c1I [erythrosine],-12.8% (inactive)
17,Nc1ccc(S(=O)(=O)Nc2ccnn2-c2ccccc2)cc1 [sulfaphenazole],-0.83% (inactive)
18,CNc1ncc2cc(-c3cc(NC(=O)NCCC(C)(C)C)c(F)cc3C)c(C)nc2n1,-8.15% (inactive)
19,COc1ccc2[nH]c3c(-c4cccc5ccccc45)nccc3c2c1,-2.93% (inactive)
20,CO/N=C1\CN(c2nc3c(cc2F)c(=O)c(C(=O)O)cn3C2CC2)CC1CN (stereo not given) [gemifloxacin],5.76% (inactive)

row,Compound,inhibition of SARS-CoV-2 cytopathic effect
1,CCN(Cc1ccncc1)C(=O)C(CO)c1ccccc1 (stereo not given) [tropicamide],-2.47% (inactive)
2,CC1(C)S[C@@H]2[C@H](NC(=O)[C@H](NC(=O)N3CCNC3=O)c3ccccc3)C(=O)N2[C@H]1C(=O)O [azlocillin],-1.54% (inactive)
3,C[C@@H]1C[C@H]2[C@@H]3C[C@H](F)C4=CC(=O)C=C[C@]4(C)[C@@]3(Cl)[C@@H](O)C[C@]2(C)[C@H]1C(=O)COC(=O)C(C)(C)C [clocortolone-pivalate],-2.12% (inactive)
4,CN1CCN(c2cc(-c3ccccc3)nc(N)n2)CC1,2.49% (inactive)
5,C[C@]12CC[C@H](O)C[C@H]1CC[C@@H]1[C@@H]2C[C@@H](O)[C@]2(C)[C@@H](C3=CC(=O)OC3)CC[C@]12O [digoxigenin],-14.1% (inactive)
6,CCOc1cc(C(C)(C)C)ccc1C1=N[C@@](C)(c2ccc(Cl)cc2)[C@@](C)(c2ccc(Cl)cc2)N1C(=O)N1CCN(CCCS(C)(=O)=O)CC1,5.99% (inactive)
7,Cc1cc(/C=C/C#N)cc(C)c1Nc1ccnc(Nc2ccc(C#N)cc2)n1 [rilpivirine],-6.76% (inactive)
8,N[C@@H]1CCCN(c2c(/C=C3\SC(=O)NC3=O)cccc2-c2ccccc2)C1,0% (inactive)
9,CO/N=C(\C(=O)N[C@@H]1C(=O)N2C(C(=O)O)=C(Cn3ccc(=N)n3CCO)CS[C@H]12)c1csc(N)n1 [Cefoselis sulfate],1.21% (inactive)
10,CC(C)(C)NCc1cc(Nc2ccnc3cc(Cl)ccc23)c2c(c1O)CCCC2 [naphthoquine-phosphate],-5.14% (inactive)
11,CC(C)(COP(=O)(O)OP(=O)(O)OC[C@H]1O[C@@H](n2cnc3c(N)ncnc32)[C@H](O)[C@@H]1OP(=O)(O)O)[C@@H](O)C(=O)NCCC(=O)NCCS [coenzyme-A],2.93% (inactive)
12,O=C(Nc1cccc(Cl)c1)c1ccccn1,0.73% (inactive)
13,"CCCC(O)C(CC)CO (stereo not given) [2-ethyl-1,3-hexanediol]",0.65% (inactive)
14,Nc1nc(/C(=C/CC(=O)O)C(=O)N[C@@H]2C(=O)N3C(C(=O)O)=CCS[C@H]23)cs1 [ceftibuten],1.92% (inactive)
15,CN(C)CC[C@@H](c1ccc(Cl)cc1)c1ccccn1 [chlorphenamine],-5.02% (inactive)
16,CCOC(=O)N1CSC[C@H]1C(=O)O [telmesteine],-0.12% (inactive)
17,Cc1cccc(-c2n[nH]cc2-c2ccc(F)c(-c3cnn(CCO)c3)c2)n1,-3.66% (inactive)
18,C[C@H](CCC(=O)O)[C@H]1CC[C@H]2[C@@H]3C[C@H](O)[C@@H]4C[C@H](O)CC[C@]4(C)[C@H]3CC[C@]12C [Hyodeoxycholic acid (HDCA)],-1.93% (inactive)
19,CO/N=C(\C(=O)N[C@@H]1C(=O)N2C(C(=O)O)=C(CSc3nc(=O)c(O)nn3C)CS[C@H]12)c1csc(N)n1 [ceftriaxone],2.56% (inactive)
20,O=C(O)c1ccc(Nc2ncc3c(n2)-c2ccc(Cl)cc2C(c2c(F)cccc2F)=NC3)cc1,-1.05% (inactive)

# Reference: the supplement of paper PMC13380429
